High-throughput results: PubChem, several laboratories
PPC-1+TRAIL kill: PPC-1 cancer cell killing with TRAIL present. PPC-1 cells + TRAIL, ATPLite viability luminescence. 220,000 tested, 0.41% active. cell killing (% activity), % at 4 µM or 5 µM;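 active = cell killing above 50% in the first pass at 4 µM, then a duplicate retest at 5 µM averaging 50% or more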
TROY signal inh: inhibitors of TROY-dependent NF-kB signaling | 360,000 tested, 0.98% active | inhibition, % at 10 µM | Q293 LMP1-TROYcd NF-kB luciferase reporter, 4 h | AID 1347056;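 active = compounds whose plate-normalised and pattern-corrected inhibition of the luciferase reporter signal at the single screening dose is 50% or more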
Platelet DG rel: modulates dense granule release in human platelets; human platelet-rich plasma, SFLLRN dense granule ATP release, luminescence; inhibition, %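 (compounds screened at 7.5 µM in platelet-rich plasma)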; 300,000 tested, 0.22% active; AID 1663;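 active = mean replicate score, as percent of positive control, at or above 50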
HSP90 refold inh: inhibitors of HSP90 luciferase refolding in rabbit reticulocyte lysate. luciferase refolding luminescence, 3 h. inhibition, % at 5.6 µM. 290,000 tested, 0.91% active;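 active = inhibition above the screen-wide mean plus 3 SD, computed separately per campaign, cut at about 16% in these data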;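 note: inhibitors lower the luminescence because luciferase stays unfolded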
TRAIL sens C8: caspase-8 TRAIL sensitization | AID 624354 | NB7+C8 cells + TRAIL, ATPlite viability luminescence | inhibition (viability loss, TRAIL sensitization), % at 10 µM | 360,000 tested, 1% active;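 active = compounds causing at least 50% loss of cell viability in the single-dose screen, relative to plate controls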
TWEAK Fn14 block: TWEAK-Fn14 signaling inhibition | TWEAK-stimulated Fn14 reporter cells, luciferase luminescence, 8 h | inhibition, % at 10 µM | 360,000 tested, 2% active | AID 1159606; in the data active = inhibition above about 50%
Each line names hits and unclear results; the compound was inactive in the other large screens. Rows were chosen to be rich in hits. Some 3.5% of all compounds tested hit in one or more screens of this group.

COC(=O)c1ccccc1NC(=O)Nc1ccc2c(c1)OCO2	Platelet DG rel 74
Cc1ccc(Cl)cc1N1CCN(C(=O)c2noc(C)c2[N+](=O)[O-])CC1	TRAIL sens C8 95 (no result: PPC-1+TRAIL kill)
CCOC(=O)c1c(NC(=O)COC(=O)Cc2c[nH]c3ccccc23)sc(C(=O)N(C)C)c1C	none (no result: PPC-1+TRAIL kill, HSP90 refold inh)
Cc1[nH]c2ccccc2c1CC#N	none
Cc1nc2ccccc2c2oc(C(=O)N3CC(C)CC(C)C3)cc12 (centres undefined)	none (no result: PPC-1+TRAIL kill)
O=C(CSc1nnc(SCc2cccc3ccccc23)s1)N/N=C/c1c[nH]c2ccccc12	TWEAK Fn14 block 55.7
CC(C)C[C@@H](CO)N(Cc1ccccc1)S(=O)(=O)N(Cc1ccccc1)[C@@H](CO)CC(C)C	TROY signal inh 52.8 (no result: PPC-1+TRAIL kill, Platelet DG rel, HSP90 refold inh)
COc1ccc(-c2csc(-c3ccccc3)n2)c(OC)c1	TWEAK Fn14 block 56.4
Cn1nccc1C(=O)Nc1ccc2c(c1)OCCO2	TROY signal inh 56, TWEAK Fn14 block 74
CCOC(=O)COc1ccc(Br)cc1/C=C\c1[nH]c(=O)[nH]c(=O)c1[N+](=O)[O-]	TWEAK Fn14 block 74.3
NS(=O)(=O)c1ccc(CCNc2nn3c(-c4ccc(F)c(Cl)c4)cnc3s2)cc1	TWEAK Fn14 block 56.1 (no result: PPC-1+TRAIL kill, Platelet DG rel, HSP90 refold inh)
O=C(C1CCCCC1)N1CCN=C1SCc1cccc([N+](=O)[O-])c1	TWEAK Fn14 block 53.6
CN(C)c1ccc(C=c2c3ccccc3n3c2cc(-c2ccccc2)[n+]3C)cc1	TROY signal inh 52.8, TRAIL sens C8 54.4, TWEAK Fn14 block 96.7 (no result: PPC-1+TRAIL kill, Platelet DG rel, HSP90 refold inh)
CS(=O)(=O)N(CCc1ccccc1)CC(=O)N1CCN(c2ccccc2F)CC1	TWEAK Fn14 block 83.7
C[C@@H]1CN([C@@H](C)CO)C(=O)CCCn2nncc2CO[C@@H]1CN(C)C(=O)Nc1ccccc1	none (no result: PPC-1+TRAIL kill, Platelet DG rel, HSP90 refold inh)
Clc1ccc(-c2csc3ncnc(N4CCc5ccccc5C4)c23)cc1	TROY signal inh 55.3, TWEAK Fn14 block 78.4
COc1ccc(-n2c(=S)[nH]c3cc(C(=O)Nc4ccc(C)c(F)c4)ccc3c2=O)c(OC)c1	TWEAK Fn14 block 54 (no result: PPC-1+TRAIL kill)
CCC(NC(=O)CC[C@H]1O[C@@H](n2cc(C)c(=O)[nH]c2=O)C[C@@H]1O)c1ccccc1 (some centres undefined)	none (no result: PPC-1+TRAIL kill, Platelet DG rel, HSP90 refold inh)
Cc1ccc(C)c(N(C(=O)c2ccco2)C(C(=O)NC2CCCC2)c2ccco2)c1 (centres undefined)	none (no result: PPC-1+TRAIL kill)
O=C(Nc1ccc(O)cc1)/C(=C\C=C\c1ccccc1)NC(=O)c1ccccc1	none
CCOC(=O)C1(CCCc2ccccc2)CCN(Cc2ccn[nH]2)CC1	none
COc1cc(-c2nc(-c3ccc(NC(=O)c4ccc(Br)o4)cc3)no2)cc(OC)c1OC	TWEAK Fn14 block 59
COC(=O)c1cc(S(=O)(=O)N2CCCCC2)c[nH]1	none (no result: PPC-1+TRAIL kill)
COc1ccc(-n2c(SCC(=O)NCC3CCCO3)nc3ccccc3c2=O)cc1Cl (centres undefined)	none (no result: PPC-1+TRAIL kill, Platelet DG rel, HSP90 refold inh)
Cc1ccc(NS(=O)(=O)c2ccc(NC(=O)c3ccccc3C(=O)O)cc2)cc1C	none (no result: PPC-1+TRAIL kill, HSP90 refold inh)
CC1(C(=O)NCc2ccc(F)cc2)Oc2ccccc2NC1=O (centres undefined)	none
S=C(NCCCc1cnc[nH]1)NCCCN(Cc1ccc(Cl)cc1)c1ccc(Br)cn1	none (no result: PPC-1+TRAIL kill, Platelet DG rel, HSP90 refold inh)
COc1ccc(S(=O)(=O)Nc2ccccn2)cc1	none (no result: PPC-1+TRAIL kill)
Cc1cc2c(cc1C)CSC(c1ccc(O)cc1)SC2	TWEAK Fn14 block 55.3
N#Cc1c(-c2ccc(Cl)cc2)n(O)c2ccccc12	TWEAK Fn14 block 64.0 (no result: PPC-1+TRAIL kill, Platelet DG rel, HSP90 refold inh)
COC(=O)c1cc2c(n1S(=O)(=O)c1ccc(C)cc1)C(=O)C(=O)c1[nH]cc(C(=O)OCc3ccccc3)c1-2	TROY signal inh 65, TRAIL sens C8 93, TWEAK Fn14 block 103 (no result: PPC-1+TRAIL kill, Platelet DG rel, HSP90 refold inh)
Cc1cccc(Nc2nnc(SCC(O)=C(C#N)c3nc4ccccc4[nH]3)s2)c1	none (no result: PPC-1+TRAIL kill, Platelet DG rel, HSP90 refold inh)
Cn1cccc1/C=N/NC(=O)c1sc2ccccc2c1Cl	TWEAK Fn14 block 50.9 (no result: TROY signal inh)
NS(=O)(=O)c1ccc2nc(NC(=O)Nc3ccccc3F)sc2c1	TWEAK Fn14 block 51 (no result: PPC-1+TRAIL kill)
Cc1cc(O)c(C(=O)/C=C/c2ccccc2)c(=O)o1	none (no result: PPC-1+TRAIL kill)
O=C1OC(c2cccc3c(F)cccc23)c2ccccc21 (centres undefined)	none (no result: PPC-1+TRAIL kill, Platelet DG rel, HSP90 refold inh)
COc1ccc(-c2cc(C(=O)Nc3sc4c(c3C#N)CCCC4)c3ccccc3n2)cc1	none (no result: Platelet DG rel)
C[C@@H]1CN([C@@H](C)CO)C(=O)c2cc(-c3ccncc3)cnc2O[C@H]1CN(C)C(=O)c1cccc(F)c1	none (no result: PPC-1+TRAIL kill, Platelet DG rel, HSP90 refold inh)
COC(=O)c1ccc(C(=O)OC)c(NC(=O)Nc2ccc3c(c2)OCO3)c1	none
CCOc1cc(/C=N/NC(N)=O)cc(Br)c1OCC(=O)Nc1ccccc1C	Platelet DG rel 98
COc1ccc(OCCCC(=O)Nc2cc(S(=O)(=O)N3CCCCC3)ccc2C)cc1	none (no result: PPC-1+TRAIL kill, Platelet DG rel, HSP90 refold inh)
O=C(CSc1nnc(-c2ccc(O)cc2)o1)Nc1ccccc1	none (no result: PPC-1+TRAIL kill)
O=C1SCCC1NS(=O)(=O)c1ccc([N+](=O)[O-])cc1 (centres undefined)	none (no result: PPC-1+TRAIL kill)
Nc1ccn([C@@H]2O[C@H](C(=O)NCCCN3CCCC3=O)[C@@H](O)[C@H]2O)c(=O)n1	none (no result: PPC-1+TRAIL kill, Platelet DG rel, HSP90 refold inh)
CCc1ccc(OCc2ccc(C(=O)NCc3ccccn3)o2)cc1	HSP90 refold inh 17
COc1ccc(S(=O)(=O)N2CCCCC2)cc1NC(=O)c1ccc([N+](=O)[O-])o1	none
O=C(Nc1cccnc1)c1sc2cccc(F)c2c1Cl	none
O=C(Nc1ccccc1Cl)C(=O)c1cn(CC(=O)N2CCOCC2)c2ccccc12	TRAIL sens C8 53.6 (no result: PPC-1+TRAIL kill)
CN1CCN(S(=O)(=O)c2ccc(Nc3cccc(Cl)c3)c([N+](=O)[O-])c2)CC1	none (no result: PPC-1+TRAIL kill, Platelet DG rel, HSP90 refold inh)
Cc1ccc(CNC(=O)c2oc3ccc(S(=O)(=O)N4CCC5(CC4)OCCO5)cc3c2C)cc1	TWEAK Fn14 block 54
Cc1cc(C)n(-c2ccc(C(=O)Nc3ccc(C)c(S(=O)(=O)N4CCOCC4)c3)cc2)n1	TROY signal inh 64.2, TRAIL sens C8 53.2, TWEAK Fn14 block 64.5
Cn1nc(C(=O)Nc2ccc3c(c2)OCCO3)cc1C(=O)O	TROY signal inh 61, TWEAK Fn14 block 72
Cc1ccnc(N2C(=O)c3ccccc3C2Nc2cccc(C)c2C)c1 (centres undefined)	none
O=C1CC(Sc2nnnn2-c2ccccc2)C(=O)N1c1cccc(Cl)c1 (centres undefined)	Platelet DG rel 55.0
COc1cc(NS(=O)(=O)c2ccc(C)cc2)c2ncccc2c1	TWEAK Fn14 block 107.3
Cc1ccc(S(=O)(=O)Nc2ccccc2-c2ccccc2NS(=O)(=O)c2ccc(C)cc2)cc1	TROY signal inh 51.5
CCN1CCN(C2=C(NS(=O)(=O)c3ccccc3)C(=O)c3ccccc3C2=O)CC1	TRAIL sens C8 61.4 (no result: PPC-1+TRAIL kill)
CSc1ccc(/C=N/NC(=O)c2cccc(O)c2)cc1	PPC-1+TRAIL kill 54, Platelet DG rel 72, TRAIL sens C8 74
O=C(Nc1ccc(F)c(Cl)c1)c1ccc2nc([C@@H]3O[C@H](CO)[C@H](O)[C@H](O)[C@H]3O)[nH]c2c1	none (no result: PPC-1+TRAIL kill, Platelet DG rel, HSP90 refold inh)
Cc1cccc(C)c1NC(=O)C(=O)NCC1CCCN1S(=O)(=O)c1cccs1 (centres undefined)	none (no result: PPC-1+TRAIL kill, HSP90 refold inh)
CC(C)CCN1C(=O)c2ccc(C(=O)NCC3CCCO3)cc2C1=O (centres undefined)	none
COc1cc(/C=N/NC(N)=S)ccc1OC(=O)c1ccc(C)cc1	none
C=C1C(=O)O[C@@H]2[C@H]3O[C@]3(C)CC/C=C(\C)CC[C@@H]12	none (no result: PPC-1+TRAIL kill, Platelet DG rel, HSP90 refold inh)
COc1ccc(N=C2S/C(=C\c3ccc(OCC(=O)O)cc3)C(=O)N2CCc2c[nH]c3ccccc23)cc1	none
O=C(NCc1ccc(Cl)cc1)C(=O)Nc1nccs1	none
CCOC(=O)Cc1csc(SCC(=O)NC2CCC(C)CC2)n1 (centres undefined)	none (no result: PPC-1+TRAIL kill, HSP90 refold inh)
O=[N+]([O-])c1ccc(N/N=C/c2cccc(O)c2)cc1	TROY signal inh 51 (no result: PPC-1+TRAIL kill)
